Where “and” joins values, the source holds several entries; their conditions need not be identical. Equal values may be shown once. The campaign covered roughly 16,000 compounds. About 4,000 (25%) were called active. Another 26% or so got no clear call; they are omitted. The call rests on the fitted dose curve; in most records, active means well fitted curve in the direction sought with a large enough effect; inconclusive means small, poorly fitted or top-dose-only effect, or effect the other way; inactive means no such curve, though single readings can be large or run the other way. The list is a sample of the results.
On the % scale 0 is the no-effect control and ±100 the full control effect.

Chain of Cytochrome P450 2C9 (Homo sapiens) (P11712 whole entry, looked up): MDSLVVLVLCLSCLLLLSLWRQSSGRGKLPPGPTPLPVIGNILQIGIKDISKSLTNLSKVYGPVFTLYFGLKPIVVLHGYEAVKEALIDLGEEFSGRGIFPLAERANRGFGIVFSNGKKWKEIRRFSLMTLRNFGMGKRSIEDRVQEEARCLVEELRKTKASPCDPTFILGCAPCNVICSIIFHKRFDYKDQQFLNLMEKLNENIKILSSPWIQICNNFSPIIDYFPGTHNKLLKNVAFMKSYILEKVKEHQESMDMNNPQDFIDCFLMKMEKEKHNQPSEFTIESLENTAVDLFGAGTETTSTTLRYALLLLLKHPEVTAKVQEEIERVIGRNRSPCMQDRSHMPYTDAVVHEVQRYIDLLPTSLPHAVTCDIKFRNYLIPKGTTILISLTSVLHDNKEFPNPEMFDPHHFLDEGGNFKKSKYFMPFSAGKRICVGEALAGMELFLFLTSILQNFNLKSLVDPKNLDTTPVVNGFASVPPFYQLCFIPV

The assay addresses Cytochrome P450 2C9 (Homo sapiens) (UniProt P11712). The experiment in a line: Cytochrome panel assay with activity outcomes. The settings on record: recombinant CYP, pro-luciferin dealkylation, luminescence, p450-cyp2c9; series mostly up to 57.1 µM; activity, negative = inhibition: at the top concentration.
As for `COc1cc(CNCc2cccs2)ccc1OCC(N)=O`, the “activity, negative = inhibition” value is 3.66% (inactive).
By AC50 is commonly meant the midpoint of the concentration-response curve, whichever way the signal moves. As for `CS[C@]12C(=O)C[C@]3(C)[C@@H](CC[C@@]3(O)C(=O)CO)[C@@H]1CCC1=CC(=O)CC[C@]12C`, the activity, negative = inhibition is 11.9% [at 11.4 µM] (inactive).
Take `COc1ccc(-n2c(=O)cnc3cnc(Oc4cccc(Cl)c4)nc32)cc1`: the “activity, negative = inhibition” value was -9.85% (inactive).
For the molecule `CN1CCN(c2cc(-c3ccccc3C(F)(F)F)ncn2)CC1`, the activity, negative = inhibition was 4.29% [at 2.29 µM] (inactive).
Same read-out and setting: with `Cn1c(=O)c2[nH]c(CCS)nc2n(C)c1=O` the figure was 10.4% [at 11.4 µM] (inactive).
Consider `CN1CCN(c2ncc3nc(-c4ccc(Cl)cc4)c(=O)n(Cc4ccc(F)cc4)c3n2)CC1`, for which the “activity, negative = inhibition” value is -3.9% (inactive).
For `COc1cccc(-c2cc(NCc3ccc(OC)cc3OC)ncn2)c1`, the activity, negative = inhibition is -18.3% [at 2.29 µM] (inactive).
Consider `Cc1cc(C2CCCCC2)n(O)c(=O)c1`, for which the activity, negative = inhibition is -14.9% [at 25.6 µM] (inactive).
Regarding `C[C@H](N)CCCC(C)(C)O`, the activity, negative = inhibition was -15.2% [at 25.6 µM] (inactive).
`CCOC(=O)c1ccc(N/C(=N\S(=O)(=O)c2ccccc2C)c2ccccc2)cc1`: the AC50 was 3.98 µM (active).
In the case of `C/C(=N\NC(=O)c1ccncc1)c1ccc2ccccc2c1O`, the concentration at half-maximal activity (AC50) was 0.1 µM (active).
On the same count and under the same terms, as for `CNc1cc(NS(=O)(=O)c2ccc(N)cc2)nc(NC)n1`, the figure is 2 µM (active).
Take `Cc1ccc(C(=O)Cn2nnc3c(sc4nc5c(c(-c6ccccc6)c43)CCC5)c2=O)cc1`: the AC50 was 3.55 µM (active).
Consider `CC(C)=CCC/C(C)=C/CO/N=C1/[C@H]2O[C@@H]2[C@@H](O)[C@H]2[C@H]1CCn1c(=O)n(Cc3cc4c(cc3Cl)OCO4)c(=O)n12`, for which the activity, negative = inhibition was -2.9% [at 11.4 µM] (inactive).
In the case of `Cc1c(/C=C2\SC(=O)N(CC(=O)Nc3ccc4c(c3)OCO4)C2=O)c2ccccc2n1C`, the “activity, negative = inhibition” value was -9.41% (inactive).
As to `Cc1cc(C)nc(Nc2n[nH]c(-c3cccc4ccccc34)n2)n1`, the “activity, negative = inhibition” value is 23.5% (inactive).
Turning to `CC(=O)c1ccc(N2CCC(c3cc(-c4ccc(Cl)cc4Cl)n[nH]3)CC2)c([N+](=O)[O-])c1`, the half-maximal activity concentration (AC50) was 3.98 µM (active).
Still for that read-out and setting: with `CC(C)CCNC(=O)C12CN(Cc3ccccc3)CC1C(c1cccc([N+](=O)[O-])c1)=NO2` (centres undefined) the figure was 5.62 µM (active).
Consider `CCCCCCCCCCCCCCCCCCc1ccc(C(=O)/C=C\C(=O)O)cc1`, for which the “activity, negative = inhibition” value is -7.99% (inactive).
On to `CCNC(=O)COC(=O)c1cc(=O)[nH]c2ccccc12`, for which the “activity, negative = inhibition” value is 67.2% (inactive).
Regarding `CC(Cc1ccccc1)N/C=C1\CC(=O)NC1=O` (centres undefined), the “activity, negative = inhibition” value is 6.55% (inactive).
Turning to `Cc1cccc2c(SCC(=O)NCC3CCCO3)nc(-c3ccc(F)cc3)nc12` (centres undefined), the concentration at half-maximal activity (AC50) is 3.98 µM (active).
Turning to `COc1ccccc1NC(=O)N1CCCC1C(=O)NCc1ccc2c(c1)OCO2` (centres undefined), the AC50 entry is “inactive”.
For `C1CCN(CC[C@@H]2CCCCN2)CC1`, the activity, negative = inhibition was 12.5% [at 11.4 µM] (inactive).
Take `COc1cccc(/C=N\NC(=O)C2C(=O)NCC2c2ccccc2)c1O` (centres undefined): the AC50 is 14.1 µM (active).
Still for that read-out and setting: as for `O=S(=O)(c1ccccc1)N1N=C(c2cccs2)CC1c1ccc(Br)cc1` (centres undefined), the figure is 1.41 µM (active).
With `CSc1nc2ccccc2cc1/C=C(\C#N)c1ccccc1`, the concentration at half-maximal activity (AC50) is 3.98 µM (active).
Turning to `CCN1CCN(C(=O)C2c3cc(OC)c(OC)cc3C(=O)N3CCc4ccccc4C23)CC1` (centres undefined), the “activity, negative = inhibition” value was 1.31% (inactive).
Consider `O=C(COc1ccc(Br)cc1)N1CCC(c2ccccc2)C1` (centres undefined), for which the AC50 is 14.1 µM (active).
Take `COc1cc2nc(N3CC=[N+](C(=O)c4ccco4)CC3)nc(N)c2cc1OC`: the “activity, negative = inhibition” value was -8.49% (inactive).
`C=CCn1c(SCc2ccc3c(c2)OCO3)nc2scc(-c3ccco3)c2c1=O`: the “activity, negative = inhibition” value was -29.6% (inactive).
With `Cn1cccc1C(=O)N1CCC2(CCCN(Cc3ccncc3)C2)CC1`, the AC50 is 1.58 µM (active).
Take `O=C1NCCN1Cc1ccccc1F`: the AC50 was 12.6 µM (active).
In the case of `Cc1ccc(C)c(C(=O)CN2C(=O)c3ccccc3S2(=O)=O)c1`, the “activity, negative = inhibition” value was -7.55% (inactive).
For `CCc1ccc(N(C(=O)c2csnn2)C(C(=O)NCc2ccccc2)c2ccco2)cc1` (centres undefined), the AC50 is 14.1 µM (active).
Same read-out and setting: as for `Cc1ccc(C2NC(c3ccc(C)cc3)C(C)C(=NO)C2C)cc1` (centres undefined), the figure is 6.31 µM (active).
On the same count and under the same terms, as for `O=C(NC12CC3CC(CC(C3)C1)C2)C12CC3CC(C1)CC(n1cnc(Cl)n1)(C3)C2`, the figure is 12.6 µM (active).
With `COC(=O)[C@@]1(Cc2ccccc2)[C@H]2c3cc(C(=O)N4CCCC4)[nH]c3C[C@H]2CN1C(=O)c1ccccc1`, the concentration at half-maximal activity (AC50) was 0.794 µM (active).
Take `NNS(=O)(=O)c1cc(C(=O)O)cc(C(=O)O)c1`: the activity, negative = inhibition is -5.43% [at 11.4 µM] (inactive).
As for `CC(C)CN1CC2(CCN(C(=O)c3cccc(F)c3)CC2)C1`, the “activity, negative = inhibition” value was 14.7% (inactive).
As to `Cc1ccc(Cn2nc(C)c(NC(=O)c3cc(-c4ccco4)on3)c2C)cc1`, the half-maximal activity concentration (AC50) is 12.6 µM (active).
For the molecule `O=c1cc(-c2ccccc2)[nH]n1-c1ccc([N+](=O)[O-])cc1`, the half-maximal activity concentration (AC50) is 10 µM (active).
Turning to `COc1ccc(CNc2ccnc(-c3ccccc3C(F)(F)F)n2)c(OC)c1`, the activity, negative = inhibition is 3.78% [at 2.29 µM] (inactive).
In the case of `Cc1ccccc1Oc1ncnc2sccc12`, the “activity, negative = inhibition” value was 8.31% (inactive).
Turning to `CCOC(=O)CSc1n[nH]c(-c2cccnc2)n1`, the “activity, negative = inhibition” value is 0.887% (inactive).
Consider `COC(=O)CC[C@@H](C)[C@H]1CC[C@H]2[C@H]3CC[C@H]4C[C@@H]5CC[C@@]4(C)C3(O5)[C@@H](Br)[C@@H](Br)[C@@]12C`, for which the AC50 was 2.51 µM (active).
`CC(=O)NC1(c2ccc(F)cc2)CCN(C(=O)Nc2ccc(F)cc2F)CC1`: the “activity, negative = inhibition” value is -28.9% (inactive).
Regarding `Cc1cc(O)c(C(C)C)cc1C1(c2cc(C(C)C)c(O)cc2C)OC(=O)c2ccccc21`, the AC50 was 0.316 µM (active).
Still for that read-out and setting: with `COc1cccc(-c2nc(NCc3ccccc3)c3ccccc3n2)c1` the figure was 1.26 µM (active).
Regarding `COC(=O)[C@@]1(Cc2ccccc2)[C@H]2c3cc(C(=O)N(C)C)n(Cc4ccsc4Br)c3C[C@H]2CN1C(=O)c1ccccc1`, the half-maximal activity concentration (AC50) is 3.98 µM (active).
For the molecule `O=C(/C=C/c1ccccc1)N/C(=C/c1ccccc1)C(=O)Nc1ccccc1O`, the concentration at half-maximal activity (AC50) was 4.47 µM (active).
Same read-out and setting: as for `O=C(c1ccccc1)c1c[nH]c(C(=O)NCc2cccnc2)c1`, the figure is 11.2 µM (active).
`Cc1ccccc1-c1cncnc1NCc1cccs1`: the activity, negative = inhibition is 0.654% [at 2.29 µM] (inactive).
For `O=C1C[C@H]2C(=O)[C@@H]1[C@@H](C(=O)O)[C@H]2C(=O)O`, the “activity, negative = inhibition” value was 19.5% [at 11.4 µM] (inactive).
In the case of `COC(=O)CSc1ccc2nnc(-c3ccc(F)cc3)n2n1`, the AC50 was 10 µM (active).
For the molecule `FC(F)(F)c1ccccc1-c1cncnc1NCc1cccs1`, the activity, negative = inhibition is -5.24% [at 2.29 µM] (inactive).
Take `CC(=O)C1=C(O)C=C(c2ccco2)CC1c1ccco1` (centres undefined): the AC50 was 7.94 µM (active).
For the molecule `Cc1ccc(C2C3=C(CCCC3=O)Nc3nc(SCC(=O)NCc4ccco4)[nH]c(=O)c32)cc1` (centres undefined), the concentration at half-maximal activity (AC50) is 5.01 µM (active).
On to `O=C(c1ccco1)N1CCC2(CC1)CN(Cc1cc(C(F)(F)F)cc(C(F)(F)F)c1)C2`, for which the “activity, negative = inhibition” value was -15.8% (inactive).
With `CC(/C=N/n1c(-c2cccnc2)n[nH]c1=S)=C\c1ccccc1`, the AC50 was 10 µM (active).
Regarding `O=C(Cc1ccccc1I)Nc1ccccc1`, the AC50 is 25.1 µM (active).
On to `c1ccc(/C(=N/Nc2nc3ccccc3s2)c2ccccn2)cc1`, for which the activity, negative = inhibition was -23.7% [at 11.4 µM] (inactive).
Turning to `COC(=O)C1(Cc2ccccc2)C=C2C(=C(C)C(=O)C2C)CN1` (centres undefined), the “activity, negative = inhibition” value was -21.6% (inactive).
Take `Cc1oc2c(C)c(O)ccc2c(=O)c1-c1ccc2ccccc2n1`: the “activity, negative = inhibition” value is -13.7% (inactive).
As to `COc1cccc(-c2ccc3ncnc(N4CCOCC4)c3c2)c1`, the activity, negative = inhibition is -6.77% [at 2.29 µM] (inactive).
On the same count and under the same terms, with `Clc1ccc2c(NCCNc3ccnc4cc(Cl)ccc34)ccnc2c1` the figure was -3.79% [at 11.4 µM] (inactive).
As for `Cc1ccc(NC(=O)CCc2ccc(S(=O)(=O)NC3CCCCC3)cc2)cc1`, the AC50 is 3.98 µM (active).
Regarding `CCCCn1c(SCC(=O)N2CCCC2)nc2c1c(=O)n(C)c(=O)n2C`, the “activity, negative = inhibition” value is -14.8% (inactive).
For `CCC(C(=O)NC(C)(C)C)N(C(=O)Cn1nnc(-c2cccs2)n1)c1cnc2ccccc2c1` (centres undefined), the AC50 was 2.82 µM (active).
In the case of `O=C(c1cnccn1)N1CCC[C@@]2(CCN(c3cccc(-c4ccccc4)c3)C2)C1`, the concentration at half-maximal activity (AC50) is 7.94 µM (active).
As to `Cn1c(=O)c(-c2ccc(F)cc2)nc2cncnc21`, the “activity, negative = inhibition” value was 7.67% (inactive).
As to `COc1ccc(C(=O)NC2(C(F)(F)F)C(=O)Nc3c2c(=O)[nH]c(=O)n3CCc2ccc(OC)c(OC)c2)cc1` (centres undefined), the “activity, negative = inhibition” value is -20.4% (inactive).
Turning to `Cc1ccc(C(=O)Nc2cc3c(oc2=O)CCCC3=O)cc1`, the AC50 result was “inactive”.
Take `CC(=O)NCCNc1cc(-c2ccccc2C(F)(F)F)ncn1`: the activity, negative = inhibition was -3.9% [at 2.29 µM] (inactive).
Same read-out and setting: as for `C[C@@H]1c2ccccc2CN1CC1=NCCN1`, the figure is 9.84% (inactive); as for `NC(=O)C1CCN(C(=O)OCc2ccccc2)CC1`, -21.8% (inactive).
With `CC(=O)N[C@H](c1ccccc1)[C@@]1(C)C[C@@H]1[C@@H](C)C(=O)Nc1ccc2ccccc2c1`, the AC50 was 10 µM (active).
Turning to `CS(=O)(=O)N1CCC2(CCCN(C(c3ccccc3)c3ccccc3)C2)CC1`, the AC50 is 12.6 µM (active).
Turning to `COc1ccc(-n2c(=O)c(CCc3ccccc3)nc3cnc(N4CCN(C)CC4)nc32)cc1`, the “activity, negative = inhibition” value is -23.4% (inactive).
`CO[C@@H]1COC(=O)[C@@H](C)NC(=O)C/C=C\[C@@H](C)[C@H](NS(=O)(=O)c2ccc(C)cc2)COC(=O)[C@H](C)NC(=O)C/C=C\[C@H]1C`: the activity, negative = inhibition is 9.56% [at 11.4 µM] (inactive).
The same measure, in the same setting: with `CO[C@H]1COC(=O)CCC[C@H](C)[C@H](OC)COC(=O)C/C=C\[C@@H]1C` the figure was 25.3% [at 11.4 µM] (inactive); with `CC(=O)n1c(COS(C)(=O)=O)nc2ccccc21`, -7.23% [at 11.4 µM] (inactive).
On to `COc1ccc(C(=O)CN2C(=O)NC(C)(c3ccccc3)C2=O)cc1OC` (centres undefined), for which the concentration at half-maximal activity (AC50) was 3.55 µM (active).
As to `CC(C)(C)N1C(=O)[C@H]2[C@@H]3[C@H](O)[C@H](O)CC(=O)[C@H]3CC[C@H]2C1=O`, the activity, negative = inhibition is 6.8% [at 11.4 µM] (inactive) and 2.7% [at 11.4 µM] (inactive).

These data come from PubChem BioAssay AID1851 (National Center for Advancing Translational Sciences (NCATS), 2009).
